Shown are actives, neighbours in structure and some others; about 3.6% of the full set was active somewhere.
HSF1 activator: HSF-1 activators, primary screen, NIH3T3-HGL cells, MG132 stress, luminescence, single point. AID 504408, 2011. 300,000 compounds, 1.7% hits. NIH3T3-HGL HSF-1 luciferase reporter, 8 h; 100% = twice DMSO control signal. activation, % at 9 µM;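 active = mean replicate activation of at least 50% with a set share of replicates each reaching 50%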;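 note: 0% = median of the neutral control wells and 100% = twice that signal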
TROY NFkB inh: inhibitors of TROY-driven NF-kB signaling, primary screen, Q293 LMP1-TROYcd cells, NF-kB luciferase, uHTS. 360,000 compounds, 0.98% hits. inhibition, % at 10 µM. Q293 LMP1-TROYcd NF-kB luciferase reporter, 4 h. AID 1347056, 2019;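 active = compounds whose plate-normalised and pattern-corrected inhibition of the luciferase reporter signal at the single screening dose is 50% or more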
TWEAK-Fn14 inh: inhibitors of TWEAK-Fn14 signaling, primary screen, luciferase reporter cells, uHTS; TWEAK-stimulated Fn14 reporter cells, luciferase luminescence, 8 h; inhibition, % at 10 µM; 360,000 compounds, 2% hits; AID 1159606, 2016; in the data active = inhibition above about 50%
LGR2 inh: inhibitors of bursicon-induced LGR2 CRE-luciferase signal, primary screen, cell-based, HEK293, CRE-luciferase reporter, bursicon stimulation; Drosophila bursicon receptor LGR2 (rickets); inhibition, % at 9.99 µM; 380,000 compounds, 0.35% hits; AID 720647, 2013; bursicon-stimulated, 4 h;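 active = drop in luminescence signal, shown as inhibition above about 50% in the replicate tests, limit read from the data, passing the limit was not always enough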;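 note: agonist challenge used bursicon conditioned medium at about half maximal strength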
LMP1 NFkB inh: EBV LMP1-driven NF-kappaB luciferase reporter inhibitors, primary screen, cell-based, luminescence, single point; LMP1-induced NF-kappaB luciferase reporter cells; inhibition, % at 12.5 µM; 350,000 compounds, 0.69% hits; in the data active = inhibition above about 41%;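 note: 0% = neutral control wells and 100% = reference inhibitor control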
HSF1 inhib: HSF1 inhibitors in luciferase reporter cells, primary screen, cell-based, NIH3T3, luminescence; NIH3T3-HGL HSE-luciferase, MG132-induced, luminescence 8 h; stronger effect = lower value; activity change, negative = inhibition, % at 7.5 µM (by protocol); 300,000 compounds, 0.77% hits;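 active = more than half of replicate wells show activity change below -50%, luminescence cut by over half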;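 note: luciferase reports HSF-1 transcriptional activity via heat shock element; 0% = median of DMSO wells and -100% = zero luminescence signal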
Numbers without * were called inactive; ? = inconclusive; · = no result shown.

SMILES	HSF1 activator	TROY NFkB inh	TWEAK-Fn14 inh	LGR2 inh	LMP1 NFkB inh	HSF1 inhib
CC(C)NC(=O)N(C)C[C@H]1Oc2cc(C#C[C@@H](C)O)ccc2S(=O)(=O)N([C@H](C)CO)C[C@H]1C	·	·	·	-1	·	·
Cc1cc(N)nc(=O)n1C1CC(O)C(CO)O1 (configuration not stated)	7	-2	8	-8	87*	7
CC(C)NC(=O)Nc1ccc2c(c1)C(=O)N([C@@H](C)CO)C[C@H](C)[C@@H](CN(C)Cc1ccc3c(c1)OCO3)OCCCC[C@H](C)O2	·	·	·	10	·	·
CCOC(=O)C1=C(C)N(C)C(=O)NC1c1c(OC)ccc2ccccc12 (configuration not stated)	7	-46	-4	12	-18	3
COCC(=O)Nc1ccc2c(c1)[C@@H]1C[C@@H](CC(=O)NCc3ccc(OC)cc3)O[C@@H](CO)[C@@H]1O2	·	·	·	4	·	·
O=C(O)CCCNC(=O)C(c1ccccc1)c1ccccc1	-9	3	-4	-9	-1	-3
CCN(/C=N/c1sc2c(c1C#N)CCCCC2)CC	60*	-10	-25	·	-42	29
O=Cc1ccccc1OCCCOc1cccc2cccnc12	30	-1	5	-32	-12	21
O=C1CSC(=NC(=O)c2ccccc2)N1	-9	-3	69*	21	-3	1
COc1ccc(Nc2nc(S(=O)(=O)c3ccc(C)cc3)c(Cl)s2)cc1	34	37	42	15	-13	0
CC(=O)Nc1ccc(S(=O)(=O)Nc2cccc3cccnc23)cc1	13	15	-17	7	7	-5
CC(=O)c1c(C)nc2ccccc2c1N	-5	7	-15	·	4	0
Cc1cc2c(cc1S(=O)(=O)N1CCN(c3ccc(Cl)cc3)CC1)OCCN2C	3	5	17	-23	7	5
C[C@H](CO)N1C[C@H](C)[C@H](CN(C)C(=O)Nc2cccc3ccccc23)Oc2ccc(NC(=O)c3ccncc3)cc2C1=O	·	·	·	5	·	·
COc1ccc(/C=C2/CCC(CN3CCOCC3)C2=O)cc1 (configuration not stated)	-38	-18	66*	-9	86*	-38
O=C(Nc1ccccc1)N[C@@H]1CC[C@H](CCn2cc(C3(O)CCCC3)nn2)O[C@H]1CO	·	·	·	-1	·	·
COC(=O)C(=C/C(C)=C/c1cccs1)C(=O)OC	66*	0	29	?	-8	32
Cc1ccc(CNC(=O)COc2ccc(C)nc2[N+](=O)[O-])cc1	-3	-17	-52	-6	-2	-1
CCCC(=O)Nc1ccc2c(c1)OC[C@@H](C)N(CCC)C[C@@H](C)[C@@H](OC)CN(C)C2=O	·	·	·	-15	·	·
Cc1ccc(/C=N/Nc2nncn2N)cc1	74*	-21	4	-1	19	37
Cc1cccc(/C(N)=N/OC(=O)c2ccc(Cl)cc2Cl)c1	1	63*	79*	?	-10	6
C[C@@H]1CCCCO[C@H](CN(C)Cc2ccccc2)[C@@H](C)CN([C@@H](C)CO)C(=O)c2cc(NS(=O)(=O)c3ccc(Cl)cc3)ccc2O1	·	·	·	24	·	·
O=C(C[C@@H]1CC[C@H](NC(=O)Nc2ccc(F)cc2)[C@H](CO)O1)NCCN1CCCC1	·	·	·	4	·	·
COC(=O)c1cccc(NC(=O)CN2CCN(Cc3ccccc3)CC2)c1	-70	-5	-11	·	5	-62*
O=C(Oc1c(Cl)cc(Cl)c2cccnc12)c1ccco1	-18	58*	86*	·	38	-23
C=CC[n+]1c(-c2ccc(C)cc2)csc1Nc1ccc(NC(C)=O)cc1	·	41	51*	-39	39	·

Screens (PubChem BioAssay)
